According to PubChem BioAssay (EPA / NIEHS):
Activity calls are given as the source filed them. Rule for the calls: active = hit-call score of the fitted dose curve at least 0.9, where 1 is the maximum; inactive = score below 0.9.

Columns and labels:
[1] = ATG_CRE_CIS: Attagene CIS-FACTORIAL HepG2 Assay for human cAMP Responsive Element (CRE) binding protein 3 (AID 2282926); conditions: HepG2 CRE cis-reporter, Attagene multiplexed mRNA; actives raise or lower the signal
In short: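 HepG2 cells transiently transfected with a multiplexed reporter library (CRE-driven unit among them) were dosed for 24 h. Reporter mRNA was quantified by RT-PCR, fluorescent labelling, HpaI digestion and capillary electrophoresis, with bidirectional fitting against DMSO baseline.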

[2] = molecular target: CCAAT/enhancer-binding protein beta (Homo sapiens) (UniProt P17676); experiment: ATG_C_EBP_CIS: Attagene CIS-FACTORIAL HepG2 Assay for human CCAAT/Enhancer Binding Protein (C/EBP) beta (AID 2282927); conditions: HepG2 Attagene cis-factorial transcription factor reporter; actives raise or lower the signal
Chain of CCAAT/enhancer-binding protein beta (Homo sapiens) (P17676 whole entry, looked up): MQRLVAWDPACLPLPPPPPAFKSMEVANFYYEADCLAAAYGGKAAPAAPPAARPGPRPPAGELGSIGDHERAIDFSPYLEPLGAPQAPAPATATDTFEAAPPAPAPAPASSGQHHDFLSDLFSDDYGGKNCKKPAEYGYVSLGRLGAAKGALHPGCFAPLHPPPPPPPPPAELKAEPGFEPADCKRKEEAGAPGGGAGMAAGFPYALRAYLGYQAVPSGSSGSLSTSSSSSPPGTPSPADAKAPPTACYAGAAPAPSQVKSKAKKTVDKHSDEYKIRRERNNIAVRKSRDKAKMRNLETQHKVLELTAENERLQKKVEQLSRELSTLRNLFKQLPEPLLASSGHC
In short: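 Changes in reporter mRNA, rather than exogenous chimeric receptor activity, reflect native C/EBP signalling in transfected HepG2 cells dosed for 24 h; transcripts are detected by RT-PCR and capillary electrophoresis.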

[3] = ATG_CMV_CIS: Attagene CIS-FACTORIAL HepG2 Assay for human CMV (Internal Marker) (AID 2282928); conditions: HepG2 CMV promoter reporter, transcription factor profiling; actives raise or lower the signal;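 note: endpoint acts as a background internal control marker rather than a target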
In short: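 Cell system: HepG2, transiently transfected multiple reporter units under cis promoters. Exposure: 24 h. Detection: RT-PCR, FAM labeling, HpaI digestion, capillary electrophoresis. Analysis: bidirectional, DMSO baseline.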

[4] = ATG_DR4_LXR_CIS: Attagene CIS-FACTORIAL HepG2 Assay for human Liver X Receptor (LXR), DR4 submotif (AID 2282929); conditions: HepG2 Attagene DR4 cis-reporter, mRNA transcription; actives raise or lower the signal
In short: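 After transient transfection with multiplexed cis-promoter reporter units, HepG2 cells received test chemicals for 24 h. Reporter mRNA induction, detected by fluorescence after RT-PCR and capillary electrophoresis, was scored relative to DMSO.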

[5] = molecular target: Aryl hydrocarbon receptor (Homo sapiens) (UniProt P35869); experiment: ATG_Ahr_CIS: Attagene CIS-FACTORIAL HepG2 Assay for human Aryl Hydrocarbon Receptor (Ahr) (AID 2282930); conditions: HepG2 AhR cis-factorial reporter transcription; actives raise or lower the signal
Chain of Aryl hydrocarbon receptor (Homo sapiens) (P35869 whole entry, looked up): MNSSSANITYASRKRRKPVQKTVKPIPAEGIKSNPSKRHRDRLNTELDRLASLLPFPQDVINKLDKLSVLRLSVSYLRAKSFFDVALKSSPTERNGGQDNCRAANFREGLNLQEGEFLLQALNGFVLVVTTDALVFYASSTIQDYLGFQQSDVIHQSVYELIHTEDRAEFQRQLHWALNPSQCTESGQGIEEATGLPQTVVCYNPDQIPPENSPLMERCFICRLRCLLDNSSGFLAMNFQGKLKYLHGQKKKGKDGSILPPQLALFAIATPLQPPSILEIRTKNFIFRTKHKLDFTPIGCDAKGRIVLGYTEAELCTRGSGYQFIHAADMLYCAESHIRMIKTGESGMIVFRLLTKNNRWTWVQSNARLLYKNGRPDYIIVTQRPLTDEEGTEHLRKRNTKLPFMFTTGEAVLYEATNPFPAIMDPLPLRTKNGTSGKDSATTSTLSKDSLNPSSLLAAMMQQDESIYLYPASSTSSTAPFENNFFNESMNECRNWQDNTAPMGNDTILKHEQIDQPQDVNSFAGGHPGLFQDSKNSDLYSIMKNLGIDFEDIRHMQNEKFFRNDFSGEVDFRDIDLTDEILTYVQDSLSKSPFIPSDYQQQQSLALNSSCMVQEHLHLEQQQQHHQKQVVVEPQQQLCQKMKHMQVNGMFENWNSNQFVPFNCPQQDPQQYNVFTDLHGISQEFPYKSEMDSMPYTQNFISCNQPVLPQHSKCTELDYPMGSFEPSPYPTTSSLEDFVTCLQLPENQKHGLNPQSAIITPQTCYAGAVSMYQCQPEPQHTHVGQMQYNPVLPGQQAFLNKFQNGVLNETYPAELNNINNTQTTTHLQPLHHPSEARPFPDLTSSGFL
In short: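 HepG2, transient MRTU (cis) transfection, 24 h exposure. RNA → cDNA → PCR → 6-FAM primer extension → HpaI 2 h 37 C → CE. Fit: bidirectional, DMSO baseline.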

[6] = ATG_AP_1_CIS: Attagene CIS-FACTORIAL HepG2 Assay for human Activator Protein 1 (AP-1) (AID 2282931); conditions: HepG2 Attagene cis-factorial AP-1 reporter mRNA; actives raise or lower the signal
In short: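 After 24 h incubation with test chemical, RNA from transfected HepG2 cells was reverse-transcribed, amplified, fluorescently labelled and digested before capillary electrophoresis. Reporters were driven by cis-regulatory promoters; activity fitted bidirectionally versus DMSO.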

[7] = ATG_AP_2_CIS: Attagene CIS-FACTORIAL HepG2 Assay for human Activator Protein 2 (AP-2) (AID 2282932); conditions: HepG2 AP-2 cis-reporter, Attagene transcription factor profiling; actives raise or lower the signal
In short: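 Step one: transient transfection of HepG2 with reporter transcription units. Step two: 24 h chemical exposure. Step three: RNA extraction, RT-PCR, labelled fragment analysis by capillary electrophoresis; DMSO serves as baseline.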

[8] = ATG_BRE_CIS: Attagene CIS-FACTORIAL HepG2 Assay for human Bone Morphogenetic Protein (BMP) Response Element (BRE) (AID 2282933); conditions: HepG2 BMP response element reporter, Attagene transcription factor profiling; actives raise or lower the signal
In short: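 Multiplexed cis-reporter assay, HepG2, 24 h exposure. mRNA from reporter units quantified via RT-PCR/CE; DMSO baseline; bidirectional curve fit.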

[9] = molecular target: Retinoic acid receptor alpha (Homo sapiens) (UniProt P10276); experiment: ATG_DR5_RAR_CIS: Attagene CIS-FACTORIAL HepG2 Assay for human Retinoic Acid Receptor Alpha (RARE), DR5 submotif (AID 2282934); conditions: HepG2 Attagene cis-factorial RARE DR5 reporter, mRNA; actives raise or lower the signal
Chain of Retinoic acid receptor alpha (Homo sapiens) (P10276 whole entry, looked up): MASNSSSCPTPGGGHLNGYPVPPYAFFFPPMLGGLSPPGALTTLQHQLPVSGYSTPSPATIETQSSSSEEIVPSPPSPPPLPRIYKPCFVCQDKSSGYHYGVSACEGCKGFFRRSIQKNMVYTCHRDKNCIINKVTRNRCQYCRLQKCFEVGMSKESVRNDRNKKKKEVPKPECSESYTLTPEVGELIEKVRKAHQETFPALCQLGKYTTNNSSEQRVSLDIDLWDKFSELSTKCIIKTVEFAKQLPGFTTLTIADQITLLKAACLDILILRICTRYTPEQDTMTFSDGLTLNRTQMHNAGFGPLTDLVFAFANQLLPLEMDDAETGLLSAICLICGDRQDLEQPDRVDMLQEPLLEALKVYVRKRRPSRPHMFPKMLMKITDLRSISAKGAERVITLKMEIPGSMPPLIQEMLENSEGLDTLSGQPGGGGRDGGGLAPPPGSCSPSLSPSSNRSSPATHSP
In short: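 HepG2, transient cis-reporter transfection, 24 h exposure. mRNA readout: RT-PCR, FAM label, HpaI cut, capillary electrophoresis. DMSO baseline, gain/loss fitting.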

[10] = molecular target: Transcription factor E2F1 (Homo sapiens) (UniProt Q01094); experiment: ATG_E2F_CIS: Attagene CIS-FACTORIAL HepG2 Assay for human E2F Transcription Factor 1 (AID 2282935); conditions: HepG2 Attagene cis-reporter, E2F reporter RNA transcripts; actives raise or lower the signal
Chain of Transcription factor E2F1 (Homo sapiens) (Q01094 whole entry, looked up): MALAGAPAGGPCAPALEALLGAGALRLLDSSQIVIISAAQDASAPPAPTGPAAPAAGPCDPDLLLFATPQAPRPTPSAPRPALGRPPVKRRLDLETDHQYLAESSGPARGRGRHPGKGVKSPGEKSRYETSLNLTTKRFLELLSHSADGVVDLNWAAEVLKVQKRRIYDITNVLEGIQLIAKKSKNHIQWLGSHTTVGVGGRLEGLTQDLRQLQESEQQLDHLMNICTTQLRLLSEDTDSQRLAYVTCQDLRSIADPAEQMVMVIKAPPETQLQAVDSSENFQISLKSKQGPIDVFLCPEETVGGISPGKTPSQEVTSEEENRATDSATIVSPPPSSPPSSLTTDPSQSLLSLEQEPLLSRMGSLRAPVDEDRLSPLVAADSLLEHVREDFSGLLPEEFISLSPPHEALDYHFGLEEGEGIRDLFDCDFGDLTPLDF
In short: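 Total RNA from 24 h-treated, reporter-transfected HepG2 cells undergoes DNase I treatment, oligo(dT) reverse transcription, PCR and 6-FAM primer extension before capillary electrophoresis.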

[11] = ATG_E_Box_CIS: Attagene CIS-FACTORIAL HepG2 Assay for human Enhancer Box (E-box) (AID 2282936); conditions: HepG2 E-box cis-reporter transcription, actives raise or lower the signal
In short: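 DMSO served as negative control and baseline for bidirectional fitting. Human hepatoma HepG2 cells, transiently transfected with cis-reporter constructs, were dosed 24 h; reporter mRNA read by RT-PCR and capillary electrophoresis.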

[12] = ATG_M_61_CIS: Attagene CIS-FACTORIAL HepG2 Assay for M61 Transcription Factor (Internal Marker) (AID 2282937); conditions: HepG2 Attagene CIS-FACTORIAL M61 internal marker reporter; actives raise or lower the signal
In short: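 Using transiently transfected HepG2 liver cells, reporter transcript levels were assessed 24 h post-dosing by RT-PCR and capillary electrophoresis. Changes in either direction were fitted relative to DMSO controls.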

[13] = ATG_M_19_CIS: Attagene CIS-FACTORIAL HepG2 Assay for M19 Transcription Factor (Internal Marker) (AID 2282939); conditions: HepG2 Attagene CIS-FACTORIAL M19 internal marker reporter; actives raise or lower the signal
In short: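 Signals come from fluorescence of labelled reporter-specific PCR fragments resolved by capillary electrophoresis, following 24 h treatment of HepG2 cells transfected with cis-promoter reporter units; activity was fitted in both directions relative to DMSO.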

[14] = ATG_FoxO_CIS: Attagene CIS-FACTORIAL HepG2 Assay for human Forkhead box O (FoxO) (AID 2282943); conditions: HepG2 Attagene cis-reporter, FoxO element, mRNA; actives raise or lower the signal
In short: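 Human hepatoma HepG2 cells carry transiently introduced reporter transcription units controlled by cis promoter elements. Chemical treatment lasted 24 h, and mRNA signal was compared with DMSO.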

[15] = ATG_GATA_CIS: Attagene CIS-FACTORIAL HepG2 Assay for human GATA Binding Protein (AID 2282944); conditions: HepG2 GATA cis-element reporter, Attagene multiplex mRNA; actives raise or lower the signal
In short: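 After transfecting HepG2 cells with multiple cis-regulated reporter units, chemicals are dosed for 24 h; isolated RNA undergoes RT-PCR and fluorescent labeling before capillary electrophoresis, with activity expressed against DMSO.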

[16] = ATG_EGR_CIS: Attagene CIS-FACTORIAL HepG2 Assay for human Early Growth Response 1 (EGR1) (AID 2282938); conditions: HepG2 Attagene CIS-FACTORIAL EGR reporter mRNA; actives raise or lower the signal
In short: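 Fluorescent capillary-electrophoresis signal of reporter cDNA fragments serves as read-out. HepG2 cells bear transiently transfected cis-promoter reporter units and are exposed 24 h; gain- or loss-of-signal is fitted against DMSO.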

[17] = ATG_ERE_CIS: Attagene CIS-FACTORIAL HepG2 Assay for Estrogen Response Element (ERE) (AID 2282940); conditions: HepG2 ERE cis-reporter, Attagene RNA transcript; actives raise or lower the signal
In short: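 Fluorescence of capillary-separated, FAM-labelled reporter cDNA fragments indicates reporter mRNA levels in HepG2 cells exposed to chemicals for 24 h. Transient transfection with cis-regulated units; data fitted in both directions against DMSO.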

[18] = ATG_Ets_CIS: Attagene CIS-FACTORIAL HepG2 Assay for human Erythroblast Transformation Specific (ETS) (AID 2282941); conditions: HepG2 ETS cis-reporter transcription, actives raise or lower the signal
In short: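 After transient cis-reporter transfection, HepG2 cells receive test chemical for 24 h. Reporter mRNA levels, measured by RT-PCR and capillary electrophoresis fluorescence, are analysed bidirectionally relative to the DMSO baseline.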

[19] = ATG_GLI_CIS: Attagene CIS-FACTORIAL HepG2 Assay for human Zinc Finger Protein GLI1 (AID 2282945); conditions: HepG2, Attagene cis-factorial reporter mRNA, GLI element; actives raise or lower the signal
In short: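 Bidirectional curve fits relative to DMSO, using reporter mRNA levels from RT-PCR plus capillary electrophoresis. Cells were HepG2 transiently carrying cis-regulated reporter constructs, harvested 24 h after dosing.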

[20] = molecular target: Hepatocyte nuclear factor 3-beta (Homo sapiens) (UniProt Q9Y261); experiment: ATG_FoxA2_CIS: Attagene CIS-FACTORIAL HepG2 Assay for human Forkhead box A2 (FOXA2) (AID 2282942); conditions: HepG2 cis-reporter transcription factor activity, 24 h; actives raise or lower the signal
Chain of Hepatocyte nuclear factor 3-beta (Homo sapiens) (Q9Y261 whole entry, looked up, the tested form may be a part): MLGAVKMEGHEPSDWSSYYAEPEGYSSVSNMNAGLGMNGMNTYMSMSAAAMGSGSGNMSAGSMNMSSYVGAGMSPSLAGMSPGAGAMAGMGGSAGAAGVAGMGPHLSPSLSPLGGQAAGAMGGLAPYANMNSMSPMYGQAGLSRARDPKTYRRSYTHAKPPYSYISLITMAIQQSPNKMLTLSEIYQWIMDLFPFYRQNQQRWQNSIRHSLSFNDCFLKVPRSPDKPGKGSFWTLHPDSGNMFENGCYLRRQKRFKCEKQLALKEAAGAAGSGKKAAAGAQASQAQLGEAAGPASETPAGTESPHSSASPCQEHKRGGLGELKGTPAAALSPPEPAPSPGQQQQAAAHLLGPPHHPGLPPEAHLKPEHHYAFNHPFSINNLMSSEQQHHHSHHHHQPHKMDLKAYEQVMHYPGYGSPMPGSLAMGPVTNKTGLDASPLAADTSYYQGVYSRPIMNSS
In short: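 Fluorescence signal of reporter cDNA fragments, separated by capillary electrophoresis, reflects endogenous transcription factor activity in transfected HepG2 after 24 h. Both increases and decreases fitted against DMSO.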

Measured: AC50

[Ca+2]
not listed: [16] | [17] | [18] | [19] | [20]
inactive: all other assays above

CC(C)Oc1ccccc1O
active: [5] 47.8 µM
not listed: [9] | [20]
inactive: all other assays above

OCCCCCO
not listed: [9]
inactive: all other assays above

NCCCN1CCOCC1
not listed: [9] | [15]
inactive: all other assays above

C=CC(C)(C)O
not listed: [9]
inactive: all other assays above

CC(C)OP(=O)(CP(=O)(OC(C)C)OC(C)C)OC(C)C
not listed: [9] | [19]
inactive: all other assays above

C=C(C)C(=O)Nc1ccc(Cl)c(Cl)c1
active: [5] 14.9 µM | [8] 79.9 µM | [16] 27.2 µM
not listed: [9] | [15]
inactive: all other assays above

COc1ccc(OC)c(OC)c1
not listed: [9] | [15]
inactive: all other assays above

CC(C)(N)CO
not listed: [9]
inactive: all other assays above

O=C(O)COCCN1CCN(C(c2ccccc2)c2ccc(Cl)cc2)CC1 (stereo unspecified)
active: [17] 18.8 µM
not listed: [9] | [20]
inactive: all other assays above

CC1(C)CCC(C)(C)c2cc(C(=O)Nc3ccc(C(=O)O)cc3)ccc21
active: [4] 27.6 µM | [7] 66.6 µM | [16] 63 µM
not listed: [9] | [14]
inactive: all other assays above

CC[Si](OC(C)=O)(OC(C)=O)OC(C)=O
not listed: [9] | [19] | [20]
inactive: all other assays above

CCCC(=O)c1cc(O)c(O)cc1O
not listed: [9]
inactive: all other assays above

CCCCCCCCCCCCN(CCCCCCCCCCCC)CCCCCCCCCCCC
not listed: [10] | [17] | [18]
inactive: all other assays above
